An excerpt weighted towards active compounds, which were near 0.85% of everything screened.
Coupling enz: coupling enzyme interference in Giardia aldolase counter-screen. coupling enzyme system counterscreen, AmpLite Red fluorescence. activity change, negative = inhibition, % at 58.2 µM, hits read low. actives 0.67% (n = 290,000). AID 2472; in the data active = activity change below about -30%
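Counterscreen of the coupled detection system alone, without aldolase: glyceraldehyde-3-phosphate coupling enzymes plus AmpLite Red readout. Compounds at 57.5 uM final, 10 min RT preincubation, 20 min RT reaction, fluorescence 525/598 nm.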
aGlu spleen mod: inhibits or activates alpha-glucosidase in human spleen homogenate; P10253; human spleen homogenate, 4-MU-alpha-glucoside fluorescence; Potency, µM (series often up to 79.9 µM), inactives show at the top dose activity change, negative = inhibition, usual class: inhibitors; actives 0.006% (n = 240,000);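 also: potency is read from the fitted curve at half-maximal effect; 0% = enzyme with vehicle and -100% = no enzyme basal signal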
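AC50 values come from Hill-equation fits of concentration-response data, normalized to no-enzyme and full-activity controls. Enzyme source: 1 ug human spleen homogenate; 1 mM fluorogenic 4-MU glucoside, pH 5.0 citrate buffer, 37 C, 40 min.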
GAA glycogen: inhibitors or activators of human alpha-glucosidase glycogen cleavage; recombinant GAA, glycogen substrate, Amplex Red glucose oxidase fluorescence; Potency, µM (doses to about 76.4 µM), inactives show top-dose activity change, negative = inhibition, usual class: inhibitors; actives 0.38% (n = 300,000);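 also: potency is read from the fitted curve at half-maximal effect; 0% = full enzyme reaction and -100% = no-enzyme basal signal; the screen sought inhibitors and activators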
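Recombinant human enzyme (4 nM); glycogen substrate; 37 C, 40 min, pH 5.0. Readout: coupled glucose oxidase/Amplex Red fluorescence.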
GAA inhib: blocks human lysosomal alpha-glucosidase; P10253; purified human GAA, 4-MU-alpha-glucoside fluorescence; Potency, µM (series often up to 76.9 µM), inactives show at the highest dose activity change, negative = inhibition, hits mostly inhibitors; actives 0.005% (n = 200,000); AID 1466;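 also: potency is read from the fitted curve at half-maximal effect; plate controls were uninhibited enzyme wells for no effect and no-enzyme background for full effect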
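Compounds are titrated up to 77 uM against 4 nM human enzyme. Substrate 4-methylumbelliferyl-alpha-D-pyranoside (400 uM) reacts 20 min at room temperature in pH 5.0 buffer; liberated 4-methylumbelliferone is read at 440 nm.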
B2AR arrestin: agonists driving beta-arrestin recruitment to human beta2-adrenergic receptor; Potency, µM (series often up to 46.1 µM), without a hit: at the top dose activation, usual class: activators; actives 0.02% (n = 330,000); beta-arrestin recruitment to beta2AR, cell-based reporter;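 also: potency is read from the fitted curve at half-maximal effect; 0% = DMSO controls and full agonism = EC100 isoproterenol or metaproterenol; nearly all actives have a fitted effect of over 65% in size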
Target sequence (P07550 whole entry, looked up): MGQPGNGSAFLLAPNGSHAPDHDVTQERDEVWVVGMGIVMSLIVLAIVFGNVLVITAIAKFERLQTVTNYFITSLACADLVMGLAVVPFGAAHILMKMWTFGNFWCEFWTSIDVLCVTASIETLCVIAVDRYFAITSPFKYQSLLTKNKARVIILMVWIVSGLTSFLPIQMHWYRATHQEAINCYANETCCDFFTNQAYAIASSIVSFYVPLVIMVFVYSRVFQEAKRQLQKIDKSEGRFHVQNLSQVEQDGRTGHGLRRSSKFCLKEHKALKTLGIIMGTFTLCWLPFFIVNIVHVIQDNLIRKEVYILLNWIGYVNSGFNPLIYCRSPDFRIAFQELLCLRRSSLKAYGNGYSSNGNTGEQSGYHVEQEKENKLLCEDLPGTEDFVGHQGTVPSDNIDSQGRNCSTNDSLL
An asterisk follows results filed as active; ? = inconclusive; . = no result shown; ! = repeats disagree; [ ] = another dose, or the depositor's remark. Unless noted, calls follow the shape of the dose curve; as a rule, active = well fitted curve in the direction sought with a large enough effect; inconclusive = small, poorly fitted or top-dose-only effect, or another doubt; inactive = no such curve, though single readings can be large; an effect the other way counts as inactive or inconclusive. Unless noted, % is scaled to controls: 0 for no effect and ±100 for the full control effect.

SMILES	Coupling enz	aGlu spleen mod	GAA glycogen	GAA inhib	B2AR arrestin
O=C(Oc1ccccc1)N1CCC[C@@]2(CCN(C(c3ccccc3)c3ccccc3)C2)C1	-34*	8%	.	.	.
CCCCNC(=O)c1c(N)n(CCCOC)c2nc3ccccc3nc12	-39*	3%	-5%	?	0%
CCN1C(=O)/C(=C\c2ccc([N+](=O)[O-])s2)C(=O)NC1=S	-40*	0%	-29%	0%	0%
CCC1C(=O)OC[C@H]1Cc1cncn1C (stereo partly drawn)	4	-18%	.	.	.
O=C(Oc1ccccc1)N1CCC2(CCCN(C(c3ccccc3)c3ccccc3)C2)CC1	0	-7%	.	.	.
Nc1c(C(=O)NCC2CCCO2)c2nc3ccccc3nc2n1Cc1ccco1 (stereo not drawn)	-1	9%	?	.	-1%
O=C(O)CC1OCC=C2CN3CCC45c6ccccc6NC4C1C2CC35 (stereo not drawn)	0	-17%	-4%	.	-1%
ClC(Cl)Br	.	6%	.	.	.
CCC#N	.	-1%	.	.	.
Cc1nc2c(=O)n(C)c(=O)nc-2n(C)n1	-2	-4%	8%	1%	0%
C=CCN1C(=O)/C(=C/c2ccc(Br)s2)C(=O)NC1=S	0	.	-6%[76.3 µM]	.	0%
O=C(O)CC1OCC=C2CN3CCC45C6=CC(=O)C(=O)C([N+](=O)[O-])=C6NC4C1C2CC35 (stereo not drawn)	-92*	-4%	-4%	-13%	-1%
COCCCn1c(N)c(C(=O)OCCOC)c2nc3ccccc3nc21	-18	?	-3%	?	0%
C(=C\c1ccccc1)/CN1CCN(CCOC(c2ccccc2)c2ccccc2)CC1	.	-18%	.	.	.
COC(=O)C1=C(C)NC(C)=C(C(=O)OC)C1c1ccccc1[N+](=O)[O-]	-78*!	3%	-8%	3%[15.4 µM]	?
ClC(Cl)c1ccccc1	.	-12%	.	.	.
NC(=O)c1ccc(N=Nc2c(O)[nH]c(=O)[nH]c2=O)cc1	0	-4%	19%	-10%	0%
O=C(N=Nc1c(O)[nH]c(=O)[nH]c1=O)C1COc2cc3ccccc3cc2O1 (stereo not drawn)	-30*	-1%	?	-8%	-1%
COc1ccc(OC)c(N2C(=O)NC(=O)/C(=C/c3ccc([N+](=O)[O-])s3)C2=O)c1	-33*	4%	-27%	1%	0%
Nc1c(C(=O)NC2CCCC2)c2nc3ccccc3nc2n1CC1CCCO1 (stereo not drawn)	-46*	?	-7%	-16%	-1%

Screens: PubChem BioAssay, National Center for Advancing Translational Sciences (NCATS)
